Screening results (PubChem BioAssay)
Most compounds without a hit are left out; they make up all but 0.91% or so of the library.
TRb SRC2 PPI – TRbeta-SRC2 interaction inhibition; TRbeta-SRC2 peptide binding, fluorescence polarization; receptor liganded with 1 µM T3; Potency, µM (top dose mostly 106 µM), for inactives: at the highest dose activity change, negative = inhibition, most hits filed as inhibitors; actives 0.065% (n = 280,000); AID 1469;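 note: plate controls were bound peptide for no effect and peptide without receptor for full effect; nearly all actives have a fitted effect of over 50% in size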
Target sequence (P10828 whole entry, looked up): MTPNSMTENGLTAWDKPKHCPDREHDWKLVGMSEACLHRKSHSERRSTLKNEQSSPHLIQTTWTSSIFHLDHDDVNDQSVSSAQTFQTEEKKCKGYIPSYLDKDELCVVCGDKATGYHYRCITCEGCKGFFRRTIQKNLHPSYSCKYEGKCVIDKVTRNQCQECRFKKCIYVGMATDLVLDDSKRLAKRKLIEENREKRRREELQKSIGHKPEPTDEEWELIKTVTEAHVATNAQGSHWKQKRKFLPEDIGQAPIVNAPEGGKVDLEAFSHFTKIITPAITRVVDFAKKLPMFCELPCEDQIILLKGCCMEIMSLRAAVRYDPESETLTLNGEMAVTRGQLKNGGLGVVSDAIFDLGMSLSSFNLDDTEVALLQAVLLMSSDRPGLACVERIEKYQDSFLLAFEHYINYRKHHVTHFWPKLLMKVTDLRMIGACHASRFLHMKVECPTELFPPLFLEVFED
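A fluorescence polarization screen tested compounds at multiple concentrations against complex formation between 0.6 uM TRb ligand-binding domain and 20 nM Texas Red SRC2 peptide, with 1 uM T3 present; readout after 5 hr.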
APE1 inh – APE1 (human) endonuclease inhibition. P27695. recombinant APE1, TAMRA/BHQ-2 abasic DNA cleavage fluorescence. Potency, µM (doses to about 65.8 µM), for the others: at the highest dose activity change, negative = inhibition, hits mostly inhibitors. actives 0.35% (n = 350,000);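 note: plate controls were vehicle for no effect and reference inhibitor for full effect; nearly all actives have a fitted effect of over 55% in size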
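Substrate: short duplex with […] THF abasic site, 5'-TAMRA and 3'-BHQ-2, 50 nM final. APE1 at 0.75 nM, preincubated 15 min RT with compound. Fluorescence increase from first to third read measured activity.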
TR SRC2 fluor cs – counter-screen for TRb-SRC2 inhibitors: fluorescence interference | actives 0.29% (n = 280,000) | Potency, µM (highest dose often 106 µM), for inactives: top-dose fluorescence change, negative = quenching | TRb/SRC2 Texas Red total fluorescence interference; active = well fitted curve in either direction with a large enough effect; inconclusive = small, poorly fitted or top-dose-only effect
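Human TRβ ligand-binding domain (0.6 uM) and Texas Red SRC2 peptide (20 nM) in Tris buffer with 1 uM T3 and 5% DMSO were incubated with pinned compound for 5 hr at ambient temperature. Total fluorescence was computed as S + 2P (555/632 nm).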
WRN helicase inh – WRN helicase (human) inhibition; Q14191; WRN helicase unwinding, fluorescent forked duplex, kinetic; Potency, µM (top dose mostly 114 µM), for the others: top-dose activity change, negative = inhibition, actives largely listed as inhibitors; actives 0.46% (n = 360,000); AID 651768; note: nearly all actives have a fitted effect of over 55% in size
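Fluorescence dequenching readout, ex 525 nm/em 598 nm, kinetic mode: forked duplex DNA (100 nM final) with adjacent fluorophore and quencher unwound by WRN (20 nM final) with 2 mM ATP. Compound preincubation 15 min, room temperature.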
RECQ1 inh – blocks DNA unwinding by human RECQ1; P46063; RECQ1 DNA unwinding, red fluorescence kinetic read; Potency, µM (titrated, usually from 57.3 µM), for inactives: top-dose activity, negative = inhibition, most hits filed as inhibitors; actives 0.54% (n = 240,000); AID 2549;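 note: plate controls were vehicle for no effect and no enzyme for full effect; nearly all actives have a fitted effect of over 30% in size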
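RECQ1T1 50 nM; forked duplex (20 bp + 30-nt ss tails) 200 nM, ATP 2 mM final; pH 8.0, 2 mM MgCl2, 2.5 ug/ml poly(dI-dC); 15 min compound preincubation; discontinuous kinetic read over 2 h at RT.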
BLM helicase inh – inhibitors of human Bloom syndrome helicase BLM. Potency, µM (top dose mostly 56.1 µM), for the others: top-dose activity change, negative = inhibition, actives largely listed as inhibitors. AID 2528. recombinant BLM DNA unwinding, fluorescence dequenching. actives 0.2% (n = 350,000). P54132;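 note: plate controls were vehicle for no effect and no enzyme for full effect; nearly all actives have a fitted effect of over 35% in size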
Starred values were filed as active, the others as inactive; [ ] = dose if it differs, or a comment. Unless noted, calls come from the whole dose curve; as a rule, active = well fitted curve in the direction sought with a large enough effect; inconclusive = small, poorly fitted or top-dose-only effect, or another doubt; inactive = no such curve, though single readings can be large; an effect the other way counts as inactive or inconclusive. Unless noted, % is set by controls: 0 for no effect and ±100 for the full control effect; potency is the fitted concentration of half-maximal effect.

What do the screens show for `COc1cc(NS(=O)(=O)c2ccc(NC(=S)NC(=O)c3sc4ccccc4c3Cl)cc2)nc(OC)n1`?
TRb SRC2 PPI: 4%; APE1 inh: -1%; TR SRC2 fluor cs: -1%; WRN helicase inh: -36%; RECQ1 inh: -5%; BLM helicase inh: -7%

Results for C=CCn1c(SCC(=O)Nc2cc(C)on2)nnc1-c1ccccc1OC ?
APE1 inh: 21%; WRN helicase inh: 2%

Results for Cc1ccc(S(=O)(=O)/N=C2/NC(=O)/C(=C\c3cc(Br)cc(Br)c3O)S2)cc1 ?
APE1 inh: 44%; WRN helicase inh: 20µM*; BLM helicase inh: inconclusive

What do the screens show for `COc1ccc(OC)c(NC(=O)c2cc(S(=O)(=O)N3CCCCC3)c[nH]2)c1`?
APE1 inh: -6%; WRN helicase inh: 2%; BLM helicase inh: 0%

Results for COC(=O)c1ccccc1-c1ccc(/C=c2\sc3nc4cc(Br)cnc4n3c2=O)o1 ?
APE1 inh: -8%

What do the screens show for `CN(C)c1ccc(/C=C2/C[N+](C)(C)C/C(=C/c3ccc(N(C)C)cc3)C2=O)cc1`?
WRN helicase inh: 20µM*

How did O=C1NN(c2ccccc2)C(=O)/C1=C\c1ccc(-c2cc([N+](=O)[O-])ccc2O)o1 do in these assays?
TRb SRC2 PPI: 12%; APE1 inh: 6%; TR SRC2 fluor cs: inconclusive; WRN helicase inh: -20%[11.6 µM]; RECQ1 inh: 28µM*; BLM helicase inh: -6%

What do the screens show for `O=C1CSC(=S)N1/N=C/c1cc(Br)c(O)c(Br)c1`?
APE1 inh: -19%; WRN helicase inh: 20µM*; BLM helicase inh: -4%

What do the screens show for `Cc1nn(CC(=O)NNC(=O)c2cccc(Br)c2)c(C)c1[N+](=O)[O-]`?
APE1 inh: 23%; WRN helicase inh: -19%; BLM helicase inh: -1%

Results for COc1cc2c(cc1OC)CN(C(=O)Nc1ccccc1)CC2 ?
TRb SRC2 PPI: -10%; APE1 inh: 7%; TR SRC2 fluor cs: 112µM*[quencher]; WRN helicase inh: 13%; BLM helicase inh: -5%

How did N=C1/C(=C/c2ccc(Br)o2)C(=O)N=C2SC(CC(=O)N3CCCC3)=NN12 do in these assays?
APE1 inh: -2%; WRN helicase inh: 50µM*; BLM helicase inh: -18%

What do the screens show for `CCCCCC(=O)N1CC2(CC(c3cccc(NC(=O)[C@@H]4CCC(=O)N4)c3)=NO2)C[C@@H]1C(N)=O` (stereo partly specified)?
TRb SRC2 PPI: 1%; APE1 inh: 16%; TR SRC2 fluor cs: 0%; WRN helicase inh: 6%; RECQ1 inh: inconclusive; BLM helicase inh: 0%

Results for CC(=O)c1c(C(C)=O)c(C)n(-c2ccc(C(=O)O)cc2)c1C ?
TRb SRC2 PPI: 5%; APE1 inh: 0%; TR SRC2 fluor cs: -9%; WRN helicase inh: -3%; RECQ1 inh: -7%; BLM helicase inh: -4%

How did O=C(C1=C(O)C(=O)N(c2nc3ccc(Cl)cc3s2)C1c1ccco1)c1ccco1 (stereo unspecified) do in these assays?
APE1 inh: -13%; WRN helicase inh: 50µM*

How did Cc1cccn2c(=O)c(C(=O)N3CCN(c4ccc(Cl)cc4)CC3)cnc12 do in these assays?
TRb SRC2 PPI: 2%; TR SRC2 fluor cs: 7%; BLM helicase inh: -5%

What do the screens show for `O=C(O)c1cc(N=Nc2ccc(-c3ccc(N=Nc4ccc(O)c(C(=O)O)c4)cc3)cc2)ccc1O`?
TRb SRC2 PPI: inconclusive; APE1 inh: 8.9µM*; TR SRC2 fluor cs: 28µM*[quencher]; RECQ1 inh: 20µM*; BLM helicase inh: 18µM*

How did CCC(C)(C)c1ccc(CC(C)CN2C[C@@H](C)O[C@@H](C)C2)cc1 (stereo partly specified) do in these assays?
BLM helicase inh: 4%
